Records with an inconclusive call do not appear. A call without a number means that no potency is given here. A number with no mark means an inactive call. The source made the active and inactive calls. Calls come from the whole dose curve; as a rule, active = well fitted inhibition curve with a large enough effect; inconclusive = small, poorly fitted or top-dose-only effect; inactive = no such curve, though single readings can be large or run the other way.

The nature of this test: Primary qHTS for inhibitors of nuclear receptor binding SET domain protein 2 (NSD2) in an RCH-ACV wild type WT cells (2C) (AID 1645877). Note: nearly all actives have a fitted effect of over 70% in size. Particulars: RCH-ACV (leukaemia line) NSD2 WT (2C) viability, CellTiter-Glo, 72 h; series mostly up to 44.9 µM.
Consider `CC1(C)CC[C@]2(C(=O)O[C@@H]3O[C@H](CO)[C@@H](O)[C@H](O)[C@H]3O)CC[C@]3(C)C(=CCC4[C@@]5(C)CC[C@H](O[C@@H]6O[C@H](C(=O)O)[C@@H](O[C@@H]7O[C@H](CO)[C@@H](O)[C@H](O)[C@H]7O)[C@H](O)[C@H]6O)C(C)(C)C5CC[C@]43C)C2C1` (stereo partly drawn), for which the activity change, negative = cell killing is 2.22% [at 9.23 µM].
In the case of `O=C(/C=C/c1ccc(O)c(O)c1)O[C@H]1[C@H](OC2CCCCC2O)O[C@H](CO)[C@@H](O)[C@@H]1O` (stereo partly drawn), the Potency entry is “inactive”.
Turning to `CC1=C(C)C(=O)OC(C(C)C2C(O)CC3C4C5OC5C5(O)CC(OC6OC(CO)C(OC7OC(C)C(O)C(O)C7O)C(O)C6O)CC(O)C5(C)C4CCC32C)C1` (stereo not drawn), the Potency result is “inactive”.
On to `C=C1CC[C@@H]2[C@](C)(CO)[C@H](O[C@@H]3O[C@H](CO)[C@@H](O)[C@H](O)[C@H]3O)CC[C@@]2(C)[C@@H]1C/C=C1/C(=O)OC[C@H]1O`, for which the Potency entry was “inactive”.
Same read-out and setting: next, `C=C1CCC2C(C)(C)CC(O)CC2(C)C1CCC(C)CC(=O)O` (stereo not drawn): “inactive”; `C/C(=C\C(=O)C[C@@]12C(=O)O[C@]3(C)CC[C@H]1C[C@H]23)C(N)=O`: “inactive”; `O=C(O)c1cccc(C(=O)CCC2OC(n3cnc4c(=O)[nH]cnc43)C(O)C2O)c1` (stereo not drawn): “inactive”.
On the same count and under the same terms, with `CC(C)=CCC[C@@](C)(O)[C@H]1CC[C@]2(C)[C@@H]1[C@H](O)CC1[C@@]3(C)CC[C@H](O[C@@H]4O[C@H](CO)[C@@H](O)[C@H](O)[C@H]4O[C@@H]4O[C@H](CO)[C@@H](O)[C@H](O)[C@H]4O)C(C)(C)[C@@H]3CC[C@]12C` (stereo partly drawn) the entry was “inactive”; with `CCN=C1N[C@@H]2[C@@H](O)[C@H](O)[C@@H](CO)O[C@@H]2S1`, “inactive”.
On the same count and under the same terms, next, `C[C@H]1CC[C@@]2(OC1)O[C@H]1CC3C4CC[C@H]5C[C@@H](O)CC[C@]5(C)C4CC(=O)[C@]3(C)[C@H]1[C@@H]2C` (stereo partly drawn): “inactive”; `COC(=O)C1=CO[C@@H](O[C@@H]2O[C@H](CO)[C@@H](O)[C@H](O)[C@H]2O)/C(=C\CO)[C@@H]1CC(=O)OCCc1ccc(O)cc1`: “inactive”; `C=C(COC(=O)CC(C)C)C1Cc2cc(C(C)=O)ccc2O1` (stereo not drawn): “inactive”.
On to `C/C=C/C=C/C=C/C(=O)OC1C=C2C(O)OC(=O)[C@]2(O)[C@@]2(C)CCCC(C)(C)[C@H]12` (stereo partly drawn), for which the Potency entry was “inactive”.
Regarding `COc1cc(C(=O)OC[C@H]2O[C@@H](OC(C)(C)C(=O)O)[C@H](O)[C@@H](O)[C@@H]2O)cc(OC)c1O`, the Potency result is “inactive”.
Turning to `COc1ccc2c(c1)N1C(=O)C[C@@]34C=CC[N@+]5([O-])CC[C@H]2[C@H](CC3)[C@@]145`, the Potency entry is “inactive”.
Consider `C=C1C(O)CC2C(C(=O)O)=COC(OC3OC(CO)C(O)C(O)C3OC(=O)/C=C\c3ccc(O)cc3)C12` (stereo not drawn), for which the Potency entry is “inactive”.
Still for that read-out and setting: with `CC1CCC2(NC1)OC1C(O)C3C4CCC5CC(O[C@@H]6O[C@H](CO)[C@@H](O)[C@H](O)[C@H]6O[C@@H]6O[C@@H](C)[C@H](O)[C@@H](O)[C@H]6O)CCC5(C)C4CCC3(C)C1C2C` (stereo partly drawn) the entry was “inactive”; with `O=C(OCC1=C[C@@H](O)[C@@H]2C=CO[C@@H](O[C@@H]3O[C@H](CO)[C@@H](O)[C@H](O)[C@H]3O)[C@H]12)c1ccc(O)cc1`, “inactive”; with `CCC12CCCN3CCc4c(n(c5ccccc45)C(O)C1)C32` (stereo not drawn), “inactive”.
The same measure, in the same setting: next, `CC(=O)c1ccc(O[C@@H]2OC[C@@H](O)[C@H](O)[C@H]2O[C@]2(CO)O[C@H](CO)[C@@H](O)[C@@H]2O)c(O)c1`: “inactive”.
With `CC12CC(O)C(O)C=C1c1cc(O)cc(O)c1C(=O)O2` (stereo not drawn), the Potency result was “inactive”.
As to `COC(=O)C1(O)C(OC(C)=O)CCC2C3(CC(c4ccoc4)OC3=O)C(C)=CCC21C(=O)OC` (stereo not drawn), the Potency entry was “inactive”.
Still for that read-out and setting: next, `CC1(C)C=Cc2c(ccc3c2N=C2C(C)(C)[C@@H]4C[C@]56CCCN5C(=O)[C@@]4(C[C@]23O)NC6=O)O1`: “inactive”.
For the compound `C=C1[C@@H]2CC[C@@]3(C)[C@H](c4ccoc4)OC(=O)C[C@]13O[C@H]1CC(=O)C(C)(C)[C@H](C(O)C(=O)OC)[C@]12C` (stereo partly drawn), the Potency entry was “inactive”.
As to `COc1cc2c(c(OC)c1O)C(c1ccc(O)cc1)C1C(=O)OC3C(COC(=O)C1=C2)OC(CO)(OC1OC(COC(=O)/C=C/c2ccc(OC4OC(C)C(O)C(O)C4O)cc2)C(O)C(O)C1O)C3O` (stereo not drawn), the activity change, negative = cell killing was -15.9% [at 9.23 µM].
On to `OC[C@@]1(O)CO[C@@H](OC[C@H]2O[C@@H](Oc3ccccc3)[C@H](O)[C@@H](O)[C@@H]2O)[C@@H]1O`, for which the Potency result was “inactive”.
`CC1C2=CC(=O)OC2(O)CC2C1C(OC(=O)c1ccccc1)C(OC(=O)c1ccccc1)C1(O)C2(C)CCC(O)C1(C)C(=O)O` (stereo not drawn): the Potency result is “inactive”.
For the compound `Nc1ccc(-n2nc(C(F)(F)F)cc2C(F)(F)F)cc1`, the Potency entry was “inactive”.
Regarding `CC1=CC(=O)CC(C)(C)C1CO[C@@H]1O[C@H](CO)[C@@H](O)[C@H](O)[C@H]1O` (stereo partly drawn), the Potency entry is “inactive”.
As to `O=C(Cc1ccc(Cl)cc1)Nc1cnccc1C(=O)O`, the Potency entry was “inactive”.
In the case of `O=C(OCC1OC(Oc2ccc(O)cc2COC(=O)C2(O)C(O)CCC(=O)C2OC(=O)C2C=CCC2)C(OC(=O)C2C=CCC2)C(O)C1O)C1C=CCC1` (stereo not drawn), the Potency result is “inactive”.
Still for that read-out and setting: with `C/C=C(/C)C(=O)OC1C2OC2C2(CO2)C2C3OC(=O)C(C)C3CCC12C` (stereo not drawn) the entry was “inactive”; with `COc1cc(/C=C/C(=O)O[C@@H]2C[C@@](O)(C(=O)O)C[C@@H](O)[C@@H]2O)ccc1O`, “inactive”; with `C=C1[C@H](OC(C)=O)[C@H]2[C@@H](OC(=O)c3ccccc3)[C@@H](C)C[C@]2(O)[C@@H](OC(C)=O)[C@H](C)/C=C/C(C)(C)C(=O)[C@H](OC(C)=O)[C@H]1OC(C)=O`, “inactive”.
Regarding `CC(O)C1CCC2C3CCC4CC(OC5OC(C(=O)O)C(O)C(O)C5O)CCC4(C)C3CCC12C` (stereo not drawn), the Potency result was “inactive”.
In the case of `C[C@H]1[C@H](C)CC[C@]2(C(=O)OC3OC(CO)C(O)C(O)C3O)CC[C@]3(C(=O)O)C(=CCC4[C@@]5(C)CC[C@H](O[C@@H]6O[C@@H](C)[C@H](OC7OC(CO)C(O)C(O)C7O)[C@@H](O)[C@H]6O)C(C)(C)C5CC[C@]43C)[C@H]12` (stereo partly drawn), the activity change, negative = cell killing is -2.86% [at 9.23 µM].
Regarding `CC(NC(=O)CC(=O)O)C(=O)Nc1ccccc1C(N)=O` (stereo not drawn), the Potency result is “inactive”.
As for `CC1=C2C3OC(=O)C(C)C3(O)CCC2(C)CCC1` (stereo not drawn), the Potency result was “inactive”.
